Source: PubChem BioAssay (Broad Institute)
STK33 kin inh: inhibitors of human STK33 kinase; actives 0.44% (n = 27,000); inhibition, % at 12.5 µM; AID 2322; ADP-Glo luminescence, MBP substrate; Q9BYT3; in the data active means inhibition above about 20%
Target sequence (Q9BYT3 whole entry, looked up): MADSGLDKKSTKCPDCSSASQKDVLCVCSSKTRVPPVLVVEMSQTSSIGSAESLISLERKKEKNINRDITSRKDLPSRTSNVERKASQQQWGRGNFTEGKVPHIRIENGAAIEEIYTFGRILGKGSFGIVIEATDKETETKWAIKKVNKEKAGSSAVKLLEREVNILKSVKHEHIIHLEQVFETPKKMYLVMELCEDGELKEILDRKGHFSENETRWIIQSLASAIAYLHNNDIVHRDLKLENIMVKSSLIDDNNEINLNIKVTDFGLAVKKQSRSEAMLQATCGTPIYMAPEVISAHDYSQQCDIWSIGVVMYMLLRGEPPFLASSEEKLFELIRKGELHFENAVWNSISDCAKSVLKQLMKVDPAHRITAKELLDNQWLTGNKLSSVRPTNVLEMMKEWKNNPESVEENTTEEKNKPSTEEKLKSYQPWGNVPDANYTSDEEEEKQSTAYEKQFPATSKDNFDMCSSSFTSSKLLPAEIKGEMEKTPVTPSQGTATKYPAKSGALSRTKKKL
NOMO-1 viab: STK33 inhibitor candidate reducing NOMO-1 cell viability | NOMO-1 AML viability, CellTiter-Glo luminescence, 72 h | inhibition, % (concentration not given with the values) | actives 7.5% (n = 37,000) | AID 2330; in the data active means inhibition above about 80%
ID4 SMM: binders of human ID4 protein; actives 1.2% (n = 31,000); calls only; AID 624137; P47928; small molecule microarray, Flag-ID4 binding, fluorescence F/B; call rule not given here;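 further: a binder raises fluorescence above local background on the spot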
Target sequence (P47928 whole entry, looked up): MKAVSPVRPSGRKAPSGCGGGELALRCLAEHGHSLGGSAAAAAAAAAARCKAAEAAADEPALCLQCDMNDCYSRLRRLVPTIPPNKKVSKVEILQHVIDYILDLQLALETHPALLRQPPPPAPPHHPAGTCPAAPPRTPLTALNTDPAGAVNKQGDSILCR
mut p53 react: mutant p53 pathway reactivation; SW480 PUMA-promoter luciferase; actives 1.5% (n = 28,000); AID 624151; activation, % at 9.98 µM; in the data active means activation above about 52%
Large screens that a line does not name were inactive. This excerpt belongs to a sample that is enriched for hits.

C[C@@H]1CN([C@H](C)CO)C(=O)Cc2cc(NC(=O)Cn3cnnn3)ccc2O[C@@H]1CN(C)CC1CCCCC1	none (no result: ID4 SMM, mut p53 react)
Cc1noc(C)c1S(=O)(=O)Nc1ccc2c(c1)CC(=O)N([C@H](C)CO)C[C@H](C)[C@H](CN(C)C(=O)Nc1ccc3c(c1)OCO3)O2	none (no result: ID4 SMM, mut p53 react)
COc1cccc(NC(=O)CN(C)S(=O)(=O)c2ccc(OC)c(C)c2)c1	none
C[C@@H]1CN([C@H](C)CO)C(=O)c2cc(NC(=O)Nc3ccc(C(F)(F)F)cc3)ccc2O[C@H]1CN(C)CC1CCCCC1	NOMO-1 viab 103.4 (no result: ID4 SMM, mut p53 react)
C[C@H]1CN([C@@H](C)CO)C(=O)c2cccc(NC(=O)Nc3ccc(F)cc3)c2O[C@H]1CN(C)C(=O)Nc1cccc2ccccc12	none (no result: STK33 kin inh, ID4 SMM, mut p53 react)
O=C1N(Cc2ccccc2)Cc2ccccc2C[C@@]12N=C(c1ccc(OCCCO)cc1)O[C@H]2c1ccccc1	none (no result: NOMO-1 viab, mut p53 react)
COc1ccc(NC(=O)COc2c(Cl)c(C)c(Cl)c(C)c2Cl)c([N+](=O)[O-])c1	none
O=C(COc1ccc2ccccc2c1Br)NCc1ccccn1	mut p53 react 96.1
C[C@@H]1CCCCO[C@@H](CN(C)Cc2ccc(C(=O)Nc3ccccc3N)cc2)[C@@H](C)CN([C@H](C)CO)C(=O)c2cc(NS(=O)(=O)c3ccccc3)ccc2O1	NOMO-1 viab 140 (no result: STK33 kin inh, ID4 SMM, mut p53 react)
COc1ccc(S(=O)(=O)N(C)C[C@@H]2OCCCC[C@@H](C)Oc3ccc(NS(=O)(=O)c4ccc(Cl)cc4)cc3C(=O)N([C@H](C)CO)C[C@@H]2C)cc1	NOMO-1 viab 94 (no result: ID4 SMM, mut p53 react)
COc1ccc(S(=O)(=O)N(C)C[C@H]2Oc3c(NC(=O)Nc4ccc(C(F)(F)F)cc4)cccc3C(=O)N([C@@H](C)CO)C[C@@H]2C)cc1	NOMO-1 viab 112 (no result: STK33 kin inh, ID4 SMM, mut p53 react)
C[C@@H]1CN([C@H](C)CO)C(=O)c2cc(NC(=O)CCC(F)(F)F)ccc2O[C@@H]1CN(C)S(=O)(=O)c1ccc(F)cc1	none (no result: STK33 kin inh, ID4 SMM, mut p53 react)
Cc1cnc(N(C(=O)c2c(-c3ccccc3)noc2C)C(=O)c2c(-c3ccccc3)noc2C)c(C)n1	none (no result: STK33 kin inh, NOMO-1 viab)
C[C@@H]1CN([C@@H](C)CO)C(=O)Cc2cc(NC(=O)Cc3cn(C)c4ccccc34)ccc2O[C@@H]1CN(C)Cc1ccc(C(=O)O)cc1	none
C[C@H]1CN([C@@H](C)CO)C(=O)c2cc(NC(=O)Nc3ccc(C(F)(F)F)cc3)ccc2O[C@@H]1CN(C)Cc1ccc(Cl)c(Cl)c1	NOMO-1 viab 117 (no result: ID4 SMM, mut p53 react)
c1ccc2cc3c(Nc4ccc(N5CCOCC5)cc4)ccnc3cc2c1	NOMO-1 viab 136.3 (no result: STK33 kin inh, ID4 SMM, mut p53 react)
O=C1NC(=O)c2cc(-c3ccccc3)ccc21	none (no result: STK33 kin inh, ID4 SMM, mut p53 react)
C[C@H](CO)N1C[C@H](C)[C@@H](CN(C)C(=O)C2CCCCC2)Oc2ncc(-c3ccccc3F)cc2C1=O	none (no result: STK33 kin inh, NOMO-1 viab, mut p53 react)
COc1cc(NC(=O)Cn2nc(C(F)(F)F)c(Cl)c2C)cc([N+](=O)[O-])c1	NOMO-1 viab 114
COc1ccc(C(=O)COc2ccc(NC(=O)c3cccc([N+](=O)[O-])c3)cc2)cc1	none
C[C@H]1CN([C@@H](C)CO)C(=O)c2cc(NS(=O)(=O)c3ccc(F)cc3)ccc2O[C@H]1CN(C)Cc1ccc2c(c1)OCO2	NOMO-1 viab 93 (no result: ID4 SMM, mut p53 react)
CC(=O)Nc1nccc(-c2cc(-c3cccc(C(F)(F)F)c3)no2)n1	mut p53 react 79.5 (no result: STK33 kin inh, NOMO-1 viab)
Cc1sc(NC(=O)c2ccco2)c(C(=O)NCc2cccnc2)c1C	none
COc1ccc(NC(=O)Nc2ccc3c(c2)C(=O)N([C@H](C)CO)C[C@@H](C)[C@@H](CN(C)Cc2ccc4c(c2)OCO4)O3)cc1	none (no result: ID4 SMM, mut p53 react)
Cc1ccc(S(=O)(=O)N(C)C[C@@H]2Oc3ccc(NC(=O)CCCN(C)C)cc3CC(=O)N([C@H](C)CO)C[C@H]2C)cc1	none (no result: ID4 SMM, mut p53 react)
CCc1ccc(C(=O)Oc2ccc(C#N)cc2)cc1	none (no result: STK33 kin inh, ID4 SMM, mut p53 react)
N#Cc1cc2c(nc1SCC(=O)Nc1ccccc1OC(F)(F)F)CCCC2	none
C[C@H]1CN([C@@H](C)CO)C(=O)c2cc(NC(=O)Nc3ccc(F)cc3)ccc2O[C@@H]1CN(C)Cc1ccc(C(F)(F)F)cc1	none (no result: STK33 kin inh, ID4 SMM, mut p53 react)
O=C(c1nn2c(C(F)(F)F)cc(-c3cccs3)nc2c1Cl)N1CCCc2ccccc21	NOMO-1 viab 107.4 (no result: ID4 SMM, mut p53 react)
C[C@@H]1CCCCO[C@H](CN(C)S(=O)(=O)c2cccs2)[C@@H](C)CN([C@H](C)CO)C(=O)c2cc(NC(=O)Nc3ccc(C(F)(F)F)cc3)ccc2O1	NOMO-1 viab 90 (no result: ID4 SMM, mut p53 react)
C[C@@H]1CCCCO[C@@H](CN(C)S(=O)(=O)c2ccc(Cl)cc2)[C@@H](C)CN([C@H](C)CO)C(=O)c2cc(NC(=O)Cc3ccccc3)ccc2O1	none (no result: ID4 SMM, mut p53 react)
COc1ccc(-c2cc(C(F)(F)F)nc(SCC(=O)Nc3ccccc3C)n2)cc1	none (no result: NOMO-1 viab)
C[C@@H]1CCCCO[C@H](CN(C)Cc2ccc3c(c2)OCO3)[C@@H](C)CN([C@H](C)CO)C(=O)c2cc(NS(=O)(=O)c3ccc(Cl)cc3)ccc2O1	NOMO-1 viab 87 (no result: ID4 SMM, mut p53 react)
CC(C)NC(=O)N(C)C[C@@H]1OCCCC[C@@H](C)Oc2ccc(NS(=O)(=O)c3ccc(F)cc3)cc2C(=O)N([C@H](C)CO)C[C@@H]1C	none (no result: ID4 SMM, mut p53 react)
O=C1/C(=C/c2ccc(O)cc2)SC(=S)N1CCc1ccccc1	NOMO-1 viab 102.2 (no result: STK33 kin inh, ID4 SMM, mut p53 react)
C[C@@H]1CN([C@@H](C)CO)C(=O)Cc2cc(NC(=O)Nc3ccc(C(F)(F)F)cc3)ccc2O[C@@H]1CN(C)CC1CCCCC1	NOMO-1 viab 104.1 (no result: ID4 SMM, mut p53 react)
CC(C)Cc1ccc(/C=C/C(=O)N2CCOCC2)cc1	mut p53 react 81 (no result: STK33 kin inh, NOMO-1 viab)
C[C@H]1CN([C@@H](C)CO)C(=O)Cc2cc(NS(=O)(=O)c3ccc(Cl)cc3)ccc2O[C@@H]1CN(C)Cc1ccc(Cl)c(Cl)c1	NOMO-1 viab 84.1 (no result: ID4 SMM, mut p53 react)
C[C@@H]1CN([C@H](C)CO)C(=O)c2cc(NC(=O)Nc3ccc(F)cc3)ccc2O[C@H]1CN(C)Cc1ccc(C(F)(F)F)cc1	NOMO-1 viab 117 (no result: ID4 SMM, mut p53 react)
C[C@H]1CN([C@@H](C)CO)C(=O)Cc2cc(NC(=O)Nc3ccc(C(F)(F)F)cc3)ccc2O[C@H]1CN(C)Cc1ccc(C(=O)Nc2ccccc2N)cc1	NOMO-1 viab 127.0 (no result: STK33 kin inh, ID4 SMM, mut p53 react)
OC(COc1ccccc1Cl)Cn1cnc2ccccc21 (stereo unspecified)	mut p53 react 111
C[C@@H]1CN([C@H](C)CO)C(=O)Cc2cc(NC(=O)Nc3ccc(C(F)(F)F)cc3)ccc2O[C@@H]1CN(C)Cc1ccc(Oc2ccccc2)cc1	NOMO-1 viab 115.1 (no result: ID4 SMM, mut p53 react)
CC(C)NC(=O)Nc1ccc2c(c1)C(=O)N([C@@H](C)CO)C[C@@H](C)[C@@H](CN(C)Cc1ccc3c(c1)OCO3)O2	none (no result: ID4 SMM, mut p53 react)
NCCCCCNC(=O)[C@@H]1C[C@@H]2C(=O)NCC(=O)N2[C@@H]1c1cccc(OCCO)c1	ID4 SMM active (no result: NOMO-1 viab, mut p53 react)
C[C@@H]1CN([C@H](C)CO)C(=O)Cc2cc(N(C)C)ccc2O[C@@H]1CN(C)Cc1ccc(Cl)c(Cl)c1	NOMO-1 viab 98.6 (no result: ID4 SMM)
C[C@@H]1CCCCO[C@@H](CN(C)S(=O)(=O)c2cccs2)[C@@H](C)CN([C@H](C)CO)C(=O)c2cc(NC(=O)Nc3ccc(C(F)(F)F)cc3)ccc2O1	none (no result: ID4 SMM, mut p53 react)
